Hit rate of the full screen: of about 69,000 compounds, about 8,600 (12%) showed an effect of 50% or more. For the sample, strong results were picked, then their nearest neighbours and some compounds at random.
What follows are compounds tested on Plasmodium berghei (assay: Screen against P. berghei liver stage (PbLuc), transformed with Luciferase, at 10uM). Conditions: tested at 10 uM.
Format: functional, HepG2
Compound `COc1cccc(NC(=O)Cn2c(=O)nc(N)c3cc(C)sc32)c1` has an INHIBITION of -12.5%.
In the case of `CCOc1ccnc(N2CCN(Cc3ncccc3C)CC2)n1`, the INHIBITION was 27.9%.
In the case of `COc1ccc2c(c1)C1(CCN(Cc3cccnc3)CC1)N(C)CC2`, the INHIBITION was -27.4%.
Compound `CC(C)(C(=O)O)S(=O)(=O)c1ccc(Br)cc1` has an INHIBITION of 4.82%.
`O=C(c1ccc(Cl)cc1)N1CCC(N2CCCOC2=O)CC1` showed an INHIBITION of 48.2%.
For `Cc1noc(C(C)N2CCN(Cc3noc(C4CC4)n3)CC2)n1` (stereo not given), the INHIBITION was 37.4%.
Work on `Cc1nc(C)n(CC2CN(Cc3ccccc3OC(C)C)CCO2)n1` (stereo not given) yielded an INHIBITION of 26.5%.
`CN(Cc1ccccn1)C(=O)CNC(=O)N1CCc2ccccc2C1` was tested, and the INHIBITION was 21.2%.
Work on `Cc1ncc(CNCC2CCC(C(N)=O)CC2)n1-c1ccccc1` (stereo not given) yielded an INHIBITION of 30.8%.
Compound `CCc1ccc(CNC[C@H]2C[C@@H](CO)N(C)[C@H]2c2ccccc2F)o1` has an INHIBITION of -3.96%.
`COCc1nc(CN2CCOC(CNc3cccnn3)C2)cs1` (stereo not given) showed an INHIBITION of 14.1%.
Work on `CN1CCC(N(C)C(=O)CSc2ccc(F)c(F)c2)C1=O` (stereo not given) yielded an INHIBITION of -0.897%.
`CS(=O)(=O)NCCN1CCCC1c1noc(C2CC2)n1` (stereo not given) showed an INHIBITION of 0.914%.
`Cc1ccc2c(c1)SCC(=O)N2CC(=O)N1CCCC1c1cc(C)no1` (stereo not given) was tested, and the INHIBITION was -40.6%.
With `Cc1noc(-c2cnc(NC3CC3)nc2-c2ccco2)c1C` the INHIBITION was 7.9%.
`COCCn1ccc(=O)c(OCC(=O)Nc2ccc(OC)c(Cl)c2)c1C` gave an INHIBITION of -38%.
`CSc1cccc(CN2CCC(CCC(=O)NC3CC3)CC2)c1` gave an INHIBITION of 35.4%.
Work on `O=C1NCC2=Nc3ccccc3NC(c3ccc(O)cc3)C12` (stereo not given) yielded an INHIBITION of -72.4%.
In the case of `CSc1ccc(CNC2CCN(CCc3ccncc3)CC2)cc1`, the INHIBITION was 16.1%.
`O=C1O[C@@H]2CN(Cc3ccncc3)C[C@@H]2N1CCCN1CCOCC1` gave an INHIBITION of -43.5%.
`O=C(c1cc(C2CC2)nc2onc(-c3ccccc3)c12)N1CC(O)C1` was tested, and the INHIBITION was 44.3%.
In the case of `CCN(c1ccc(C(=O)N2CCC(C(N)=O)CC2)cc1)S(=O)(=O)CC`, the INHIBITION was 47.3%.
In the case of `CC(C)(C)c1cn(CC2CCCN(c3cnc4ccccc4n3)C2)nn1` (stereo not given), the INHIBITION was 89.6%.
For `CC(C)NS(=O)(=O)c1cc(C(=O)O)cc(-c2ccccc2C#N)c1`, the INHIBITION was 53.8%.
Compound `CS(=O)(=O)N1CC(=O)N(CCCc2ccccc2)CC(O)C1` (stereo not given) has an INHIBITION of 42.7%.
Compound `CNC(=O)CCNC(=O)Nc1cccc(Cl)c1SC(F)F` has an INHIBITION of 60.3%.
`CC(C)(C)C(=O)N1CCC(COCc2ccccc2)C1` (stereo not given) showed an INHIBITION of 11.9%.
`COc1ccc(CN2CCC(c3cc(O)nc(C)n3)C2)c(F)c1` (stereo not given) gave an INHIBITION of 21.9%.
In the case of `Cc1ncccc1Oc1ncnc(N2CCC3(CCCO3)CC2)c1C`, the INHIBITION was -5.12%.
With `Cc1ccc(CN2CCCC(c3nn(C)c4nccnc34)C2)s1` (stereo not given) the INHIBITION was 37.6%.
For `CCc1noc(C(C)N2CCN(c3ccc(C#N)cc3F)CC2)n1` (stereo not given), the INHIBITION was -17.4%.
With `CCc1nnc2n1CCN(C(=O)c1cc3c(F)cccc3[nH]1)C2` the INHIBITION was 21%.
`Cc1noc(C)c1CNCc1nn(-c2ccccc2)c2c1CCC2` was tested, and the INHIBITION was -0.159%.
Compound `Cc1ccc(CN(CCN(C)C)Cc2nc3ccccc3[nH]2)s1` has an INHIBITION of 36.5%.
With `CC(Cn1ccnc1)NC(=O)N(C)Cc1ccc2c(c1)OCO2` (stereo not given) the INHIBITION was 7.12%.
`COCC(=O)N1CCc2ncc(Cn3cncn3)n2CC1` was tested, and the INHIBITION was 15.9%.
For `Cc1cccc(-c2nnn3c2COC(CNC(=O)N2CCCC2)C3)c1` (stereo not given), the INHIBITION was 62.9%.
Work on `c1cc(N2CCC(CN3CCOCC3)CC2)c2sccc2n1` yielded an INHIBITION of 73.8%.
In the case of `Cc1cnn(CCNCc2ccc(OCC(N)=O)cc2)c1`, the INHIBITION was -41.1%.
`CCNc1ncc(CN(CCN(C)C)Cc2ccc(C)s2)cn1` showed an INHIBITION of 35%.
For `c1ccc(-c2nc(CN3CCCC3Cn3cccn3)no2)cc1` (stereo not given), the INHIBITION was 44.3%.
`CC(=O)N1CCCC(c2ccnc(Nc3cnccn3)n2)C1` (stereo not given) showed an INHIBITION of 42.6%.
For `CCCC(C)C(=O)Nc1ccc(OC)nc1N1CCN(C(C)=O)CC1` (stereo not given), the INHIBITION was 29.4%.
`Cc1cccc(C(=O)N2CC(C(=O)NCC3CC3)C3(CCOCC3)C2)n1` (stereo not given) showed an INHIBITION of 37.1%.
`Cc1cc(NC(=O)CN2CCCC(Cn3nc(C)nc3C)C2)n(C)n1` (stereo not given) was tested, and the INHIBITION was -22.15%.
`c1ccc(-c2nnc(N3CCCC4(CCOC4)C3)s2)cc1` (stereo not given) was tested, and the INHIBITION was 56.5%.
`CCc1ccc(C(=O)Nc2cccc(CN3CCCC3C(N)=O)c2)cc1` (stereo not given) was tested, and the INHIBITION was -40.7%.
Compound `CC(C)CCN1CCCC12Cc1ccccc1CNC2=O` (stereo not given) has an INHIBITION of 14.3%.
For `COc1ccc(N2CCN(C(=O)Cn3nc(C)c(Cl)c3C)CC2)cc1`, the INHIBITION was 7.44%.
Work on `CC(=O)Nc1ccc(CN2CCCC(c3cc4ncccc4[nH]3)C2)cc1` (stereo not given) yielded an INHIBITION of 50.95%.
`CN(C)c1ccc(C(=O)NCCCc2ccccn2)cn1` showed an INHIBITION of 62.8%.
For `Cc1n[nH]c(C(=O)NCc2ccnc(OCC(F)(F)F)c2)c1Br`, the INHIBITION was 81.5%.
With `CCN(CC)CCCNc1nccc(-c2cn(C)nc2C)n1` the INHIBITION was 43.9%.
Work on `COc1ccccc1CNC(C)c1ccc(-n2ccnc2)cc1` (stereo not given) yielded an INHIBITION of 70.3%.
With `COC(=O)C1CCN(c2cc(C)nc(-c3ccncc3)n2)CC1` the INHIBITION was -53.5%.
